Results: the antibiotic and cytotoxicity screens of Wong et al. (2023)
The whole screen tested about 39,000 compounds, of which about 3,300 (8.5%) were called active. Only a selection was taken, and actives are over-represented in it overall.

These molecules were tested on HepG2 (assay: cytotoxicity call (relative viability < 0.9)). Conditions: 10 µM.
`OC[C@H]1O[C@@H](O[C@@H]2[C@@H](O)[C@H](O)[C@H](O[C@@H]3[C@@H](O)[C@H](O)[C@H](O)O[C@@H]3CO)O[C@@H]2CO)[C@@H](O)[C@@H](O)[C@@H]1O` was tested, and the cytotoxicity call was “inactive”.
`Cc1noc(C)c1NC(=O)N(C)C[C@H]1OCCCC[C@@H](C)Oc2ccc(NC(=O)Nc3cccc4ccccc34)cc2C(=O)N([C@@H](C)CO)C[C@H]1C` was tested, and the cytotoxicity call was “inactive”.
`COc1ccc(S(=O)(=O)N(C)C[C@H]2Oc3ccc(NS(=O)(=O)c4cccs4)cc3C(=O)N([C@@H](C)CO)C[C@@H]2C)cc1` was tested, and the cytotoxicity call was “inactive”.
For `COCCOC(=O)N1C(=O)[C@@]2(c3cc(C#CC4(O)CCCCCC4)ccc31)[C@H](c1ccc(OCCO)cc1)N1[C@H](c3ccccc3)[C@H](c3ccccc3)OC(=O)[C@H]1[C@@H]2C(=O)N1CCN(c2ncccn2)CC1`, the cytotoxicity call was “inactive”.
For `Cl.OC(CCN1CCCC1)(c1ccccc1)C1CCCCC1` (stereo not given), the cytotoxicity call was “active”.
In the case of `C[C@@H]1CN([C@@H](C)CO)C(=O)c2cc(NC(=O)C3CC3)ccc2O[C@@H]1CN(C)Cc1ccc(-c2ccccc2)cc1`, the cytotoxicity call is reported as “inactive”.
With `C[C@@H]1CN([C@@H](C)CO)C(=O)c2cc(NC(=O)Nc3cccc4ccccc34)ccc2O[C@@H]1CN(C)Cc1ccc2c(c1)OCO2` the cytotoxicity call was “active”.
`C[C@@H]1CCCCO[C@H](CN(C)S(=O)(=O)c2ccc(Cl)cc2)[C@@H](C)CN([C@@H](C)CO)C(=O)c2cc(NS(=O)(=O)c3ccc(Cl)cc3)ccc2O1` was tested, and the cytotoxicity call was “inactive”.
`Cc1ccc(-c2nc(Nc3cccc(Cl)c3)sc2C)cc1` was tested, and the cytotoxicity call was “inactive”.
In the case of `O=C(C[C@@H]1C=C[C@H](NC(=O)c2cccc(F)c2)[C@@H](CO)O1)NCCN1CCCC1`, the cytotoxicity call is reported as “inactive”.
For `C[C@@H]1CCCCO[C@@H](CN(C)Cc2ccc3c(c2)OCO3)[C@@H](C)CN([C@@H](C)CO)C(=O)c2cc(NC(=O)c3ccccc3)ccc2O1`, the cytotoxicity call was “inactive”.
`Cc1noc(C)c1S(=O)(=O)Nc1ccc2c(c1)CC(=O)N([C@H](C)CO)C[C@H](C)[C@H](CN(C)S(=O)(=O)c1ccccc1)O2` was tested, and the cytotoxicity call was “inactive”.
With `CC1(C)OC(=O)C2(C(=O)O1)[C@@H](c1ccc(-c3ccc(C(F)(F)F)cc3)cc1)CC(=O)C[C@H]2c1ccccc1` the cytotoxicity call was “inactive”.
For `CCn1c(C)cn2c3c(=O)n(CCN4CCOCC4)c(=O)n(C)c3nc12`, the cytotoxicity call was “inactive”.
In the case of `COc1ccc(S(=O)(=O)Nc2cccc3c2O[C@@H](CN(C)S(=O)(=O)c2cccs2)[C@H](C)CN([C@@H](C)CO)C3=O)cc1`, the cytotoxicity call is reported as “inactive”.
For `COc1ccc2c(=O)cc(-c3ccccc3OC)oc2c1`, the cytotoxicity call was “inactive”.
With `CC(Cc1ccc(O)c(O)c1)C(C)Cc1ccc(O)c(O)c1` (stereo not given) the cytotoxicity call was “inactive”.
